Results: a collection of fitness landscapes (doi:10.1016/j.celrep.2020.107928)
Over roughly 81,000 sequences, “one-hybrid fitness for binding parS DNA” has its median near -0.17; the highest 2% begin near 0.51. The sample as a whole holds a higher share of the highest values than the screen did.

B1: Caulobacter ParB omega fusion; a variant is named by its letters at X, in order, B8GW30 (parent)
chain: MESVVVGEPGMSEGRRGLGRGLSALLGEVDAAPAQAPGEQLGGSREAPIEILQRNPDQPRRTFREEDLEDLSNSIREKGVLQPILVRPSPDTAGEYQIVAGERAWRAAQRAGLKTVPIMVRELDDLAVLEIGIIENVQRADLNVLEEALSYKVLMEKFERTQENIAQTIGKSXSHVANXMRLLXLPDEVQSYLVSGELTAXHARAIAAAADPVALAKQIIEGGLSVRETEALARKAPNLSAGKSKGGRPPRVKDTDTQALESDLSSVLGLDVSIDHRGSTGTLTITYATLEQLDDLCNRLTRGI

Variants of: B1
Experiment: one-hybrid fitness for binding parS DNA (scaled: cognate 1, non-cognate 0); higher = stronger binding
Conditions: with parS DNA site
How it was run: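 The reporter was HIS3, with the binding site 19 bp from the promoter, in E. coli USO used for bacterial one-hybrid selection of Caulobacter ParB libraries with four specificity codons randomised. Growth was on M9 lacking histidine, with 0.1 mM IPTG and 5 mM 3-AT, for 48 hours at 37°C. Illumina sequencing covered plasmids before and after selection; three replicate libraries were pooled and variants with under 10 reads dropped. A fitness score is the log change in variant-to-wild-type read ratio, rescaled to the cognate and non-cognate references.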

Variant	one-hybrid fitness for binding parS DNA
QAGG	≤ 0.2
VSVK	≤ 0.2
LNGG	≤ 0.2
RVID	≤ 0.2
RVPS	0.812
RVPD	≤ 0.2
RVIP	≤ 0.2
RVIS	0.981
RVPP	≤ 0.2
PTIM	≤ 0.2
CNLM	≤ 0.2
LLRY	≤ 0.2
EDTE	≤ 0.2
RSNK	≤ 0.2
RSDF	≤ 0.2
RDNG	≤ 0.2
RSYG	0.991
RSNG	1
RSDG	0.84
RCNG	0.966
RPNG	≤ 0.2
REDG	≤ 0.2
RENG	0.302
RSYF	0.233

Variant	one-hybrid fitness for binding parS DNA
RSYR	≤ 0.2
YWPS	≤ 0.2
CLAE	≤ 0.2
SEHQ	0.354
DVPP	≤ 0.2
PLMI	≤ 0.2
HVLG	≤ 0.2
AYDG	≤ 0.2
RDDG	≤ 0.2
RCDG	0.959
RPDG	≤ 0.2
EYDG	≤ 0.2
SQTL	≤ 0.2
RPIC	≤ 0.2
RAIM	0.209
RKIC	0.811
RSIC	0.718
RAPC	0.485
RKPC	0.488
RAIC	0.782
RCIC	0.906
RKIF	≤ 0.2
RDIC	≤ 0.2
RSIN	0.269

Variant	one-hybrid fitness for binding parS DNA
RSIH	≤ 0.2
ARLT	≤ 0.2
THAD	≤ 0.2
PYVA	≤ 0.2
HQCG	≤ 0.2
HLKN	≤ 0.2
RHPC	0.367
RHIC	0.651
RHIN	≤ 0.2
RNVC	0.599
RNKP	≤ 0.2
RNVF	≤ 0.2
RNKD	≤ 0.2
RNVR	≤ 0.2
RNKC	0.917
IKLC	≤ 0.2
LQAE	≤ 0.2
IYHY	≤ 0.2
VEVT	≤ 0.2
NPKT	≤ 0.2
ITLC	≤ 0.2
ARFV	≤ 0.2
RIVG	0.946
RIKG	0.959

Variant	one-hybrid fitness for binding parS DNA
RIVR	≤ 0.2
RIKK	≤ 0.2
RIVF	0.378
RIKN	0.451
HGLV	≤ 0.2
DGHT	≤ 0.2
QIRE	≤ 0.2
RTIY	0.418
RTPC	0.625
RTIM	0.279
RTPF	≤ 0.2
RTIC	0.912
QSQK	≤ 0.2
CSYS	≤ 0.2
TQQS	≤ 0.2
RYNP	≤ 0.2
RYNC	0.86
RYDC	0.949
RYNN	0.364
RYDY	0.422
RYDQ	0.223
PYET	≤ 0.2
QEHT	≤ 0.2
KIRI	≤ 0.2

Variant	one-hybrid fitness for binding parS DNA
THLT	≤ 0.2
CDLR	≤ 0.2
RINA	0.596
RIDA	0.55
NINA	≤ 0.2
GNPS	≤ 0.2
RCND	≤ 0.2
VLGC	≤ 0.2
NLPL	≤ 0.2
PQIT	≤ 0.2
SCSQ	≤ 0.2
QQAG	≤ 0.2
RKPD	≤ 0.2
RKPP	≤ 0.2
RKIG	0.855
RKIH	≤ 0.2
RKIN	0.322
RKPG	0.552
MVDG	≤ 0.2
KIKY	≤ 0.2
NDWV	≤ 0.2
VADQ	≤ 0.2
INHN	≤ 0.2
RTYW	0.262

Variant	one-hybrid fitness for binding parS DNA
RTKW	0.668
RTDW	≤ 0.2
RTRW	0.542
RTVW	0.218
RPKW	≤ 0.2
NNGS	≤ 0.2
PVIL	≤ 0.2
PSIS	≤ 0.2
TSQY	≤ 0.2
PQCN	≤ 0.2
RTDP	≤ 0.2
RTNH	≤ 0.2
RTDD	≤ 0.2
RTNF	0.403
RTNG	0.968
RTDG	0.935
MGVN	≤ 0.2
DGDV	≤ 0.2
WCVR	≤ 0.2
CTRY	≤ 0.2
YMTL	≤ 0.2
CALA	≤ 0.2
RNLG	0.831
RNGH	≤ 0.2

Variant	one-hybrid fitness for binding parS DNA
RNSD	≤ 0.2
RNSH	≤ 0.2
RNWG	0.651
RNWQ	≤ 0.2
RNGN	0.242
RNLY	0.303
RNGG	0.841
RNWM	≤ 0.2
RNSG	0.921
RNLQ	≤ 0.2
DCGR	≤ 0.2
MWMK	≤ 0.2
TMVR	≤ 0.2
TWPL	≤ 0.2
YNCT	≤ 0.2
YGAI	≤ 0.2
AARF	≤ 0.2
ITIY	≤ 0.2
RNHK	≤ 0.2
RNYP	≤ 0.2
RNCH	≤ 0.2
RNCG	0.771
RNQG	0.882
RNYG	0.789

Variant	one-hybrid fitness for binding parS DNA
RNQF	≤ 0.2
RNHM	≤ 0.2
RNHG	0.866
RNYR	≤ 0.2
RNQQ	≤ 0.2
RNCF	≤ 0.2
GTAW	≤ 0.2
LGVR	≤ 0.2
PMST	≤ 0.2
LAKV	≤ 0.2
PYNM	≤ 0.2
TKAL	≤ 0.2
PHQS	≤ 0.2
QTGN	≤ 0.2
NQIG	≤ 0.2
LHGR	≤ 0.2
WVYT	≤ 0.2
VPRP	≤ 0.2
RNRK	≤ 0.2
RNRY	0.503
RNRG	0.94
FALT	≤ 0.2
KIQT	≤ 0.2
TSHI	≤ 0.2

Variant	one-hybrid fitness for binding parS DNA
RVVQ	≤ 0.2
RVVC	0.914
RVVR	≤ 0.2
RVKR	≤ 0.2
RVKC	0.813
RVKF	0.355
DKVG	≤ 0.2
QKKI	≤ 0.2
HVMR	≤ 0.2
RPES	≤ 0.2
RLEP	≤ 0.2
RAES	0.948
RFES	0.881
RFEP	≤ 0.2
RCES	1.02
RAED	≤ 0.2
RLES	1
RCEP	≤ 0.2
RAEN	0.337
RFEN	0.342
RLEH	0.228
SMRL	≤ 0.2
HSNG	≤ 0.2
IHDA	≤ 0.2

Variant	one-hybrid fitness for binding parS DNA
GPGK	≤ 0.2
LPNM	≤ 0.2
LTRT	≤ 0.2
GAAR	≤ 0.2
NIPL	≤ 0.2
RSEH	≤ 0.2
RGES	0.554
RREN	0.3
RHED	≤ 0.2
RGEN	≤ 0.2
RHES	0.962
RGED	≤ 0.2
RRES	0.752
RSEP	≤ 0.2
RHEN	0.369
RRED	≤ 0.2
RSES	0.902
TVWR	≤ 0.2
ANGP	≤ 0.2
NLAR	≤ 0.2
SREP	≤ 0.2
GNAS	≤ 0.2
RKEP	≤ 0.2
RIEP	≤ 0.2

Variant	one-hybrid fitness for binding parS DNA
RTED	≤ 0.2
RMEP	≤ 0.2
RTES	0.985
RIES	0.93
RMED	≤ 0.2
RKEN	0.351
RTEH	0.208
RMES	0.956
RKES	0.899
RIEN	0.279
SVCD	≤ 0.2
VPCS	≤ 0.2
QSKG	≤ 0.2
MNTS	≤ 0.2
SEHV	≤ 0.2
RLMV	≤ 0.2
TMAV	≤ 0.2
QAEE	≤ 0.2
RSDI	≤ 0.2
RMKQ	≤ 0.2
RMVH	≤ 0.2
RMVC	0.96
RMVP	0.206
RMKC	0.849

Variant	one-hybrid fitness for binding parS DNA
RMKF	0.439
EAIW	≤ 0.2
RKTH	≤ 0.2
RSTH	0.234
RTTS	0.943
RTTP	≤ 0.2
RITN	0.409
RTTH	0.232
RSTD	≤ 0.2
RKTS	0.815
RITS	0.992
RKTD	≤ 0.2
RSTS	0.986
RITH	0.214
IIGK	≤ 0.2
ENYG	≤ 0.2
PEAY	≤ 0.2
HKGC	≤ 0.2
KDVC	≤ 0.2
LAWM	≤ 0.2
IPRY	≤ 0.2
RFTS	1.01
RLTP	≤ 0.2
RPTS	≤ 0.2

Variant	one-hybrid fitness for binding parS DNA
RFTP	≤ 0.2
RFTH	≤ 0.2
RHTN	0.384
RHTP	≤ 0.2
RHTS	0.893
RCTS	0.984
RCTN	0.475
RLTS	0.984
RLTH	0.232
CLVL	≤ 0.2
FTSY	≤ 0.2
KNRS	≤ 0.2
LLFA	≤ 0.2
AVGG	≤ 0.2
AARP	≤ 0.2
SKSL	≤ 0.2
VMLN	≤ 0.2
SWPW	≤ 0.2
